# Data reported in PubChem BioAssay (NCATS).
# Results filed as inconclusive are left out. This is one part of the list. Active and inactive are the calls of the source. Unless noted, the call rests on the fitted dose curve.
# Legend:
# [1] = qHTS for Inhibitors of the Functional Ribonucleoprotein Complex (vRNP) of Lassa (LASV) Arenavirus: Viability assay - alamar blue signal for LASV Primary Screen (AID 1347083; calls by dose curve; tested in HEK293 reporter line; further: nearly all actives have a fitted effect of over 80% in size; further: potency means the concentration at half of the fitted maximal effect)
# [2] = Confirmatory qHTS to identify inhibitors of SARS-CoV-2 cell entry (AID 1645844); further: potency means the concentration at half of the fitted maximal effect; nearly all actives have a fitted effect of over 45% in size
# In short: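 Luminescence from a luciferase reporter, read 48 hr after pseudotyped-particle addition, gives entry signal, normalised to spike-bearing PP wells and bald PP lacking fusion protein wells. Cells are Expi293F stably expressing human ACE2, compound-pretreated 1 hr.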
# [3] = Primary qHTS to identify inhibitors of SARS-CoV-2 cell entry (AID 1645846); details: activity change, negative = inhibition: at 57.1 µM (top of the series) unless noted; further: nearly all actives have a fitted effect of over 45% in size; further: potency means the concentration at half of the fitted maximal effect
# In short: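 Data are normalized to wells receiving SARS-CoV-2-S pseudoparticles and those given bald particles. Entry signal was luciferase luminescence in stable hACE2 Expi293F cells, 48 hr post-infection, after 1 hr compound pretreatment.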
# [4] = VSVG counterscreen qHTS to identify inhibitors of SARS-CoV-2 cell entry (AID 1645847); further: potency means the concentration at half of the fitted maximal effect; nearly all actives have a fitted effect of over 65% in size
# In short: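 Counterscreen using VSV-G (not spike) pseudotyped MLV particles on ACE2-expressing Expi293F cells after 1 h compound preincubation; infection ran 48 h at 37 °C. Data normalized to VSV-G PP and bald-PP wells.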
# [5] = qHTS for Inhibitors of the Functional Ribonucleoprotein Complex (vRNP) of Lymphocytic Choriomeningitis Arenaviruses (LCMV): Viability assay - alamar blue signal for LCMV Primary Screen (AID 1347085; calls by dose curve; tested in HEK293 reporter line; further: nearly all actives have a fitted effect of over 80% in size; further: potency means the concentration at half of the fitted maximal effect)
# [6] = biological target: Nucleoprotein (Lymphocytic choriomeningitis virus (strain Armstrong)) (UniProt P09992); assay: qHTS for Inhibitors of the Functional Ribonucleoprotein Complex (vRNP) of Lymphocytic Choriomeningitis Arenaviruses (LCMV): LCMV Primary Screen - GLuc reporter signal (AID 1347086); further: nearly all actives have a fitted effect of over 70% in size; further: potency means the concentration at half of the fitted maximal effect; on activity change, negative = inhibition: on the % scale 0 is the no-effect control and ±100 the full control effect
# [7] = Cytotoxicity counterscreen for inhibitors of SARS-CoV-2 cell entry (AID 1645845); further: nearly all actives have a fitted effect of over 50% in size; further: potency means the concentration at half of the fitted maximal effect
# In short: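 48 h compound treatment (after 1 h preincubation), HEK293-ACE2 cells, 37 C/5% CO2; ATP luminescence endpoint; normalized to cell wells and media blanks.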
# [8] = qHTS profiling of the MIPE4 collection as inhibitors of Plasmodium falciparum (3D7) proliferation (AID 743344; call rule not given here;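 further: scaled between DMSO vehicle wells and 0.29 µM artemisinin as full inhibition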); details: P. falciparum 3D7 in erythrocytes, SYBR Green DNA fluorescence, 72 h; at 28.5 µM (top of the series) unless noted
# In short: (§1)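 Erythrocytes infected with P. falciparum (0.3% parasitemia, 2.5% hematocrit) incubated with compounds 72 h at 37 C, 5% CO2. Lysis with saponin/Triton buffer containing SYBR Green I, overnight at room temperature in the dark; DNA fluorescence (485/535 nm) normalised to 0.29 uM artemisinin and DMSO.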
# [9] = qHTS profiling of the MIPE4 collection as inhibitors of Plasmodium falciparum (DD2) proliferation (AID 743345; call rule not given here); details: P. falciparum Dd2 in erythrocytes, SYBR Green DNA, 72 h; at 28.5 µM (top of the series) unless noted
# In short: as §1
# [10] = biological target: Peroxisome proliferator-activated receptor delta (Homo sapiens) (UniProt Q03181); assay: qHTS assay for small molecule agonists of peroxisome proliferator-activated receptor delta signaling (AID 588534);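 further: 0% = DMSO basal wells and 100% = positive control agonist at 10 µM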
# In short: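 Cells carrying a PPAR-delta beta-lactamase reporter were treated with compounds for 18 h at 37 °C in agonist mode. CCF4 fluorescence was read after 2 h; EC50 and efficacy from Hill fits.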
# [11] = Confirmatory qHTS for VERO E6 Cytotoxicity Assay: Counterscreen for SARS-CoV-2 CPE Assay (AID 1508605); further: potency means the concentration at half of the fitted maximal effect; nearly all actives have a fitted effect of over 60% in size
# [12] = biological target: DNA polymerase eta (Homo sapiens) (UniProt Q9Y253); assay: qHTS for Inhibitors of Polymerase Eta: Confirmatory Assay for Cherry-picked Compounds (AID 720502; active means well fitted curve in the direction sought with a large enough effect; an effect the other way counts as inactive or inconclusive; further: potency means the concentration at half of the fitted maximal effect); details: Pol eta primer extension, TAMRA/BHQ fluorescence, 10 min
# In short: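 Enzyme at 10 nM is mixed with pin-transferred compound and left 15 min at room temperature. Substrate (50 nM final) is then added, and plates are read at 0 min and after 10 min.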
# [13] = biological target: Bile acid receptor (Homo sapiens) (UniProt Q96RI1); assay: qHTS assay for small molecule agonists of farnesoid X receptor signaling (AID 588527); details: HEK293T FXR-UAS-bla, beta-lactamase ratio, 16 h; activation: stronger effect = higher value;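 further: 0% = vehicle basal and 100% = reference agonist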
# In short: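 Agonist-mode beta-lactamase reporter in GeneBLAzer FXR-UAS-bla HEK293T cells, titration up to 92 uM, 16 h exposure at 37 C, CCF4 fluorescence. Response scaled to DMSO (0%) and 100 uM chenodeoxycholic acid (100%), then Hill-fitted for EC50 and efficacy.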
# [14] = High Content Imaging Cell-Based qHTS for Inhibitors of the mTORC1 Signaling Pathway in MEF (Tsc2-/-, p53-/-) Cells (AID 2666; active means well fitted curve in the direction sought with a large enough effect; an effect the other way counts as inactive or inconclusive;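 further: percent of cells scored positive for phospho-rpS6 Ser235/236 immunostaining by imaging; potency means the concentration at half of the fitted maximal effect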)
# In short: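 Cells were plated, dosed with compound after 24 hrs, and incubated another 24 hrs at 37 degree Celsius. Fixed cells were immunostained for phospho-rpS6 Ser235/236 and counterstained, and the normalized signal was scored as % active cells against rapamycin and DMSO controls.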
# [15] = High Content Imaging Cell-Based qHTS for Inhibitors of the mTORC1 Signaling Pathway in MEF Cells (AID 2667; active means well fitted curve in the direction sought with a large enough effect; an effect the other way counts as inactive or inconclusive; further: potency means the concentration at half of the fitted maximal effect)
# In short: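 Immunofluorescence for rpS6 phosphorylation in MEFs of Tsc2-/-, p53-/- background rescued with WT Tsc2. Compound exposure lasted 24 hrs. Inhibition was scored against rapamycin-treated control wells.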
# [16] = Validation screen for inhibitors of Lassa infection (AID 463096); further: potency means the concentration at half of the fitted maximal effect
# [17] = biological target: M-phase phosphoprotein 8 (Homo sapiens) (UniProt Q99549); assay: qHTS Validation Assay for Inhibitors for MPP8 Chromodomain Interactions with Methylated Histone Tails (AID 488949; active means well fitted curve in the direction sought with a large enough effect; an effect the other way counts as inactive or inconclusive;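 further: AlphaScreen signal from MPP8 chromodomain bound to biotinylated H3K9me3 peptide; top concentration of the series differs between compounds; on the % scale 0 is the no-effect control and ±100 the full control effect; nearly all actives have a fitted effect of over 55% in size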)
# In short: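 Disruption of the preformed MPP8–trimethyl-H3K9 peptide complex (both 50 nM, 30 min, RT) is measured after 30 min compound exposure, using AlphaScreen proximity beads; aurintricarboxylic acid titration serves as plate control.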
# [18] = Inducers of the Endoplasmic Reticulum Stress Response (ERSR) in human glioma: Validation (AID 504836; active means well fitted curve in the direction sought with a large enough effect; an effect the other way counts as inactive or inconclusive; further: 0% is about no effect)
# In short: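 ERSR induction read as luciferase luminescence (Bright-Glo, 10 min at room temperature) in stably transfected human U87-MG glioma cells exposed to compounds for 16 h, using GRP78 as sensor.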
# [19] = biological target: Glutaminase kidney isoform, mitochondrial (Homo sapiens) (UniProt O94925); assay: qHTS for Inhibitors of Glutaminase (GLS): LOPAC Validation (AID 624146; active means well fitted curve in the direction sought with a large enough effect; an effect the other way counts as inactive or inconclusive;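 further: glutamate product detected by oxidase and peroxidase coupled Amplex red fluorescence gain; on the % scale 0 is the no-effect control and ±100 the full control effect; nearly all actives have a fitted effect of over 60% in size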)
# In short: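 Coupled fluorescence readout: glutamate oxidase/HRP/Amplex Red detect glutamate formed by hKGA from L-glutamine (1 mM solution added). Buffer 45 mM KH2PO4 pH 8.2, 0.02% Tween-20; reads at t0 and 30 min RT.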
# [20] = Primary qHTS for Huh7 cytotoxicity: counterscreen for inhibitors of MERS-S pseudotyped particle cell entry (AID 1479147); details: outcome: dose series up to 57.1 µM unless noted; further: on the % scale 0 is the no-effect control and ±100 the full control effect
# [21] = Primary qHTS for inhibitors of MERS-S pseudo-typed particle cell entry (AID 1479149); further: on the % scale 0 is the no-effect control and ±100 the full control effect; nearly all actives have a fitted effect of over 60% in size
# [22] = Primary qHTS for Vero E6 cytotoxicity: counterscreen for inhibitors of SARS-S pseudo-typed particle cell entry (AID 1479150); details: outcome: dose series up to 57.1 µM unless noted; further: on the % scale 0 is the no-effect control and ±100 the full control effect
# Nucleoprotein (Lymphocytic choriomeningitis virus (strain Armstrong)), sequence (P09992 whole entry, looked up): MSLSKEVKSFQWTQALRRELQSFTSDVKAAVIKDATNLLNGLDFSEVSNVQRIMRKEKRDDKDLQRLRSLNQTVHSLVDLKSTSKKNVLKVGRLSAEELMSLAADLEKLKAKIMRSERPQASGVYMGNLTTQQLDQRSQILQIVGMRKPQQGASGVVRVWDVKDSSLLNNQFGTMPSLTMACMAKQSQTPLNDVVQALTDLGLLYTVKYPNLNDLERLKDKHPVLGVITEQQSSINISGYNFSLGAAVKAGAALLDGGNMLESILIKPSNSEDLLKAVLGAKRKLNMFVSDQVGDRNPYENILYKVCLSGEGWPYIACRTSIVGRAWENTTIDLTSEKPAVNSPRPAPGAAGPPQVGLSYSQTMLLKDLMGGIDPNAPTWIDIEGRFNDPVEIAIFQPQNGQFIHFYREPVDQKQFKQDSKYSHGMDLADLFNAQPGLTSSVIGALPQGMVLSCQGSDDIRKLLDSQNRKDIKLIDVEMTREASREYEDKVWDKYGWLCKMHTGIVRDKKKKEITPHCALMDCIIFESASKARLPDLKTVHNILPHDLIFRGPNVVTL
# Peroxisome proliferator-activated receptor delta (Homo sapiens), sequence (Q03181 whole entry, looked up): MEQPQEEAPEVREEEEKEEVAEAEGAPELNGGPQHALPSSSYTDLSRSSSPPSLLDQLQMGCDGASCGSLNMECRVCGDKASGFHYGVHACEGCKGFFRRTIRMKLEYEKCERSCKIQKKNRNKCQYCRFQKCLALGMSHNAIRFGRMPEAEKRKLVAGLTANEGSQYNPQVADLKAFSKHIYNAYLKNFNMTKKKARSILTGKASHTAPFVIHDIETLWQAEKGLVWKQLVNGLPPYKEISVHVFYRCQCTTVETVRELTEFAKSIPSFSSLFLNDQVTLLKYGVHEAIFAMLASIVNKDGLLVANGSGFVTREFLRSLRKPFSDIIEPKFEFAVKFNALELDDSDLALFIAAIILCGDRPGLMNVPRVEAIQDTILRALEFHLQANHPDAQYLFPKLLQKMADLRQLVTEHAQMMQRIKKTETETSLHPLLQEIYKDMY
# Glutaminase kidney isoform, mitochondrial (Homo sapiens), sequence (O94925 whole entry, looked up, canonical isoform): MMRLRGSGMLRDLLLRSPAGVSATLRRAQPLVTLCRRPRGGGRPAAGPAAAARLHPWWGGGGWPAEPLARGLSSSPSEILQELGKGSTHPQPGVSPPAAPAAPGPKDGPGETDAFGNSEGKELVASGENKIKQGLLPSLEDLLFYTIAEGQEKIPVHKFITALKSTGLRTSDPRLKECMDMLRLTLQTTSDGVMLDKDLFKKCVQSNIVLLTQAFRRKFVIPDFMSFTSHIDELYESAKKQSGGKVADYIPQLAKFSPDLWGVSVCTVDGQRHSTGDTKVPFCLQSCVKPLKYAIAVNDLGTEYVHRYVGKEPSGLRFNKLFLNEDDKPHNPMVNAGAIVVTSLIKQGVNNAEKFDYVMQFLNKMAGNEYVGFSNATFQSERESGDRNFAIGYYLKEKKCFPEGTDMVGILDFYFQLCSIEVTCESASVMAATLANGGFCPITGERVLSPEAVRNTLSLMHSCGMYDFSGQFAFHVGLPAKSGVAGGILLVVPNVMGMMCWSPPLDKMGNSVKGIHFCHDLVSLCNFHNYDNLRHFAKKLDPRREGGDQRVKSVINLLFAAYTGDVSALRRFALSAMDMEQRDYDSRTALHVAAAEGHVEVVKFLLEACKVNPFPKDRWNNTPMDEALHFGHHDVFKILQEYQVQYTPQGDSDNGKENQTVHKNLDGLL
# DNA polymerase eta (Homo sapiens), sequence (Q9Y253 whole entry, looked up): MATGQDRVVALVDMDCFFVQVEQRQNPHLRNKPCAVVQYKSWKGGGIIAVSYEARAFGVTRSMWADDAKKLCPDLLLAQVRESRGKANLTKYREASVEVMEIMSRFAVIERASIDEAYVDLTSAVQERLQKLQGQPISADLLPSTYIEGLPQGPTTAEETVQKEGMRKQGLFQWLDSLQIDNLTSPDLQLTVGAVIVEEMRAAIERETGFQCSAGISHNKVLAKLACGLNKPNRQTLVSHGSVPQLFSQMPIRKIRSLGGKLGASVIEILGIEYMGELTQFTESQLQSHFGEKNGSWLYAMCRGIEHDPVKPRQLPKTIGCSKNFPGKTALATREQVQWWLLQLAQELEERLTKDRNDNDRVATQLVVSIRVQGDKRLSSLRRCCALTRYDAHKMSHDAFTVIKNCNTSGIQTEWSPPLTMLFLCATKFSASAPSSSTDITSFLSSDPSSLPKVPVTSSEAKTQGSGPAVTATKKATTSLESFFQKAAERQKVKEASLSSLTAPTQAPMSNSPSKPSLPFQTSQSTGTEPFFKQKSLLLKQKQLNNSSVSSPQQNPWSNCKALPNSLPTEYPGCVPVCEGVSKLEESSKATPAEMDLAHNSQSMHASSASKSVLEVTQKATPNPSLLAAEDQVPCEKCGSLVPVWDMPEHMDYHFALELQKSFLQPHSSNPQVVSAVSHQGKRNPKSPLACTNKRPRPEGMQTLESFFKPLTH
# Bile acid receptor (Homo sapiens), sequence (Q96RI1 whole entry, looked up): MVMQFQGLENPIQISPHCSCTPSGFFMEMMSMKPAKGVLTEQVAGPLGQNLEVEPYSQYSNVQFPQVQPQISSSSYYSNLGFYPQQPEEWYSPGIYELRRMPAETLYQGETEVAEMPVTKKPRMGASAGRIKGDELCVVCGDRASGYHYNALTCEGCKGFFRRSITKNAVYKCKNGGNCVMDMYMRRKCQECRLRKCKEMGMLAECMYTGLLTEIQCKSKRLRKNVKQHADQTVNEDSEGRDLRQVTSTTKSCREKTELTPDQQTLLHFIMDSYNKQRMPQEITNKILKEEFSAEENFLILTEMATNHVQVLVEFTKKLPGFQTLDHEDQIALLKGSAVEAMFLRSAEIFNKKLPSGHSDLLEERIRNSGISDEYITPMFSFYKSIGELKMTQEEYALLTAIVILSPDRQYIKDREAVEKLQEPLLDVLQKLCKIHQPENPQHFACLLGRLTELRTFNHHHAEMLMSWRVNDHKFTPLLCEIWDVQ
# M-phase phosphoprotein 8 (Homo sapiens), sequence (Q99549 whole entry, looked up): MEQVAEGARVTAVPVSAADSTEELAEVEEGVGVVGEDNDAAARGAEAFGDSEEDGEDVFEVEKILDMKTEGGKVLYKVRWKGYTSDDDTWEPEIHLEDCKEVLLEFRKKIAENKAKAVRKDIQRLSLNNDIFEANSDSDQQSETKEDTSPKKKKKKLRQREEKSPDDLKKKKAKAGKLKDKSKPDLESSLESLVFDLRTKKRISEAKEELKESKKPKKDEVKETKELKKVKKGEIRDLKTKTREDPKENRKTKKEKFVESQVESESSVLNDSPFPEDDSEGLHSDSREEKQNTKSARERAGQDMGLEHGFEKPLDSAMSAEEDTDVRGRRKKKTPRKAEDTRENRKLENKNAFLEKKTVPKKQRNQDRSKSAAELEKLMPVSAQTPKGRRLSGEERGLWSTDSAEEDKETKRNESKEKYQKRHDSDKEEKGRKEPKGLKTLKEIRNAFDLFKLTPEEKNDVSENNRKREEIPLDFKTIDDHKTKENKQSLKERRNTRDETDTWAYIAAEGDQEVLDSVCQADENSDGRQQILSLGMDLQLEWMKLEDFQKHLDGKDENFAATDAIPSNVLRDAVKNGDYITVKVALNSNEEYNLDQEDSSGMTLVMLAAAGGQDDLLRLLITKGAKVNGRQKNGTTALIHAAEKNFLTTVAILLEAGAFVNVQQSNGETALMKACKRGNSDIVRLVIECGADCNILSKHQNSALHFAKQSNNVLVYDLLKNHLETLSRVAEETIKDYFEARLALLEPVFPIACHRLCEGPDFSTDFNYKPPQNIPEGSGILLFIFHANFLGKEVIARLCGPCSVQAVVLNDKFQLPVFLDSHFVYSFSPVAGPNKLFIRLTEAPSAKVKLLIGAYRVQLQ
compound,measurement,setting,value
COc1ccc(S(=O)(=O)Nc2cccnc2Nc2ccc(O)cc2)cc1,Potency,[1],0.273 µM (active)
same,Potency,[2],1.21 µM (active)
same,Potency,[3],6.31 µM (active)
same,Potency,[4],0.541 µM (active)
CCC1(O)C(=O)OCc2c1cc1n(c2=O)Cc2cc3cc(O)ccc3nc2-1 (stereo not drawn),Potency,[5],0.1 µM (active)
CC(C)CNc1ccnc(NCc2csc(-c3ccccc3)n2)n1,Potency,[1],13.7 µM (active)
same,Potency,[6],15.3 µM (active)
same,Potency,[7],22.4 µM (active)
CN(C)CCOc1ccc(C(=C(CCCl)c2ccccc2)c2ccccc2)cc1,"parasite growth, % of DMSO control",[8],67.8%
same,"parasite growth remaining, % of DMSO control (lower = more inhibition)",[9],55.4%
same,Potency,[1],12.2 µM (active)
CNC1CCC(N(Cc2cccc(-c3ccncc3)c2)C(=O)c2sc3ccccc3c2Cl)CC1 (stereo not drawn),Potency,[1],30.6 µM (active)
same,Potency,[6],10.9 µM (active)
same,Potency,[7],31.6 µM (active)
C[C@@H](NC(=O)c1ncnc(N)c1Cl)c1ncc(C(=O)Nc2cc(C(F)(F)F)c(Cl)cn2)s1,Potency,[1],24.3 µM (active)
same,Potency,[7],inactive
same,"activity change, negative = inhibition",[3],-12.7%
COc1ccc(C=Cc2cc(OC)c(OC)c(OC)c2)cc1NC(=O)[C@H](N)CO,Potency,[1],0.0022 µM (active)
same,Potency,[6],inactive
same,"activity change, negative = inhibition",[3],-66.1%
CCOC(=O)N[C@@H]1CC[C@@H]2[C@@H](C1)C[C@H]1C(=O)O[C@H](C)[C@H]1[C@@H]2C=Cc1ccc(-c2cccc(F)c2)cn1,Potency,[5],5.44 µM (active)
CCCCC[C@H]1CCCCC[C@@H](O)C[C@H](O)[C@H](O)/C=C/C(=O)O1,Potency,[5],inactive
COc1cc2ncnc(Nc3cccc(Br)c3)c2cc1OC,Potency,[1],0.344 µM (active)
same,Potency,[7],inactive
same,"activity change, negative = inhibition",[3],-19.5%
Cc1cnc(Nc2ccc(CN3CCOCC3)cc2)nc1Nc1cccc(S(=O)(=O)NC(C)(C)C)c1,Potency,[1],4.32 µM (active)
same,Potency,[7],12.6 µM (active)
C[C@]12CC[C@@H]3c4ccc(O)cc4CC[C@H]3[C@H]1CC[C@H]2O,Potency,[10],inactive
same,Potency,[1],9.68 µM (active)
same,Potency,[6],1.22 µM (active)
Cc1c(NC(=O)OC[C@@H]2COCCN2)cn2ncnc(Nc3ccc4c(cnn4Cc4cccc(F)c4)c3)c12,Potency,[1],1.22 µM (active)
same,Potency,[11],11.2 µM (active)
same,Potency,[7],inactive
NC(=O)N1CCC(CC(=O)N2CCC([C@H]3c4ncc(Br)cc4CCc4cc(Cl)cc(Br)c43)CC2)CC1,Potency,[1],inactive
same,Potency,[6],12.2 µM (active)
same,"activity change, negative = inhibition",[3],-87.3%
C[C@@H]1COC(Nc2ccc3ncnc(Nc4ccc(OCc5nccs5)c(Cl)c4)c3c2)=N1,Potency,[1],1.53 µM (active)
same,Potency,[6],1.22 µM (active)
same,Potency,[7],31.6 µM (active)
COC1CCC(OC2CC(C3(C)CCC4(CC(O)C(C)C(C(C)/C=C(\C)C(=O)C(C)CC(C)C(=O)O)O4)O3)OC3(OC(C4OC(O)(CO)C(C)CC4C)CC3C)C2C)OC1C (stereo not drawn),Potency,[5],inactive
C[C@@H]1C[C@@H]2O[C@H]2/C=C\C=C\C(=O)Cc2c(Cl)c(O)cc(O)c2C(=O)O1,Potency,[12],26.9 µM (active)
same,Potency,[1],6.31 µM (active)
CS(=O)(=O)N1CCc2c(-c3cnc(N)nc3)nc(N3CCOCC3)nc21,Potency,[1],0.273 µM (active)
same,Potency,[6],inactive
same,Potency,[7],3.55 µM (active)
Nc1nc(N)c2nc(-c3cccc(O)c3)c(-c3cccc(O)c3)nc2n1,Potency,[1],8.63 µM (active)
same,Potency,[7],inactive
same,"activity change, negative = inhibition",[3],-9.58%
NC(=O)Nc1cc(-c2ccc(CN3CCOCC3)cc2)sc1C(N)=O,Potency,[1],7.69 µM (active)
same,Potency,[6],inactive
same,Potency,[7],inactive
same,"activity change, negative = inhibition",[3],-10.1%
CN(C)N=Nc1nc[nH]c1C(N)=O,Potency,[1],17.2 µM (active)
same,Potency,[7],inactive
Cc1ccn(-c2ccc(-c3ncco3)cc2)c(=O)c1-c1ccc2nc(N)ncc2c1,Potency,[1],3.43 µM (active)
same,Potency,[6],inactive
same,Potency,[7],inactive
same,Potency,[3],inactive
C#Cc1cccc(Nc2ncnc3cc(OCCOC)c(OCCO)cc23)c1,"parasite growth remaining, % of DMSO control (lower = more inhibition)",[9],36.9%
same,Potency,[1],10.9 µM (active)
same,Potency,[7],inactive
COCCOc1ccc2c(c1)ncn2-c1ccc2cccc(N3CCC(N)CC3)c2n1,Potency,[1],24.3 µM (active)
same,Potency,[6],inactive
same,Potency,[3],12.6 µM (active)
c1ccc2c(Cc3c[nH]c4ccccc34)c[nH]c2c1,Potency,[1],4.32 µM (active)
same,Potency,[6],13.7 µM (active)
same,Potency,[7],inactive
Cc1cccc(O)c1C,activation,[13],-0.773% (inactive)
same,Potency,[10],inactive
same,Potency,[5],inactive
same,Potency,[6],inactive
CC12C(=O)OC(=O)C1(C)C1CCC2O1 (stereo not drawn),Potency,[14],9.27 µM (active)
same,Potency,[15],4.65 µM (active)
same,Potency,[16],10 µM (active)
same,Potency,[17],inactive
same,outcome,[18],inactive
same,outcome,[19],inactive
same,Potency,[5],11.2 µM (active)
COc1c(O)c(=O)n2c3ccccc3c3ccnc1c32,Potency,[6],inactive
COc1cc2c(NC3CCN(C(C)C)CC3)nc(C3CCCCC3)nc2cc1OCCCN1CCCC1,Potency,[5],38.5 µM (active)
same,Potency,[3],8.91 µM (active)
Cc1ccc(S(=O)(=O)/C=C/C#N)cc1,outcome,[18],inactive
same,Potency,[5],inactive
Nc1ccc(N=Nc2ccc(-c3ccc(N=Nc4c(S(=O)(=O)O)cc5cc(S(=O)(=O)O)c(N=Nc6ccccc6)c(O)c5c4N)cc3)cc2)c(N)c1,Potency,[6],inactive
C=C1C(=O)OC2CC3(C)OC3CCC(C)=CC(OC(C)=O)C12 (stereo not drawn),Potency,[5],inactive
CCOc1cc2c(c(F)c1OCC)C(=N)N(CC(=O)c1cc(N3CCOCC3)c(OC)c(C(C)(C)C)c1)C2,Potency,[5],24.3 µM (active)
same,Potency,[6],9.68 µM (active)
same,Potency,[3],35.5 µM (active)
N#Cc1cc([N+](=O)[O-])c2sc(C(N)=O)[n+]([O-])c2c1,outcome,[18],inactive
same,Potency,[5],inactive
same,Potency,[6],inactive
COc1ccc(-c2coc3cc(O)cc(O)c3c2=O)cc1,Potency,[6],inactive
same,Potency,[7],inactive
CO[C@@H]1[C@@H](OC2OC(C)C(OC3CC(C)(O)C(OC(=O)CC(C)C)C(C)O3)C(N(C)C)C2O)[C@@H](CC=O)C[C@@H](C)C(=O)/C=C\C2O[C@H]2C[C@@H](C)OC(=O)C[C@H]1OC(C)=O (stereo partly drawn),Potency,[5],inactive
same,Potency,[6],inactive
same,outcome,[20],inactive
same,Potency,[21],inactive
same,outcome,[22],inactive
same,Potency,[2],0.0152 µM (active)
same,Potency,[3],28.2 µM (active)
same,Potency,[4],17.1 µM (active)
CCN(CC)CCOc1ccc(C(=C(Cl)c2ccccc2)c2ccccc2)cc1,Potency,[6],inactive
COc1ccc(-c2cc(=O)c3c(O)cc(O[C@@H]4O[C@H](CO[C@@H]5O[C@@H](C)[C@H](O)[C@@H](O)[C@@H]5O)[C@@H](O)[C@H](O)[C@@H]4O)cc3o2)cc1O,Potency,[6],10.9 µM (active)
